# Measurements: PubChem BioAssay (EPA / NIEHS)
# Calls of active or inactive are those of the source. Rule for the calls: active = hit-call score of the fitted dose curve at least 0.9, where 1 is the maximum; inactive = score below 0.9.
# Key:
# Conditions in all cases: mRNA level, 48 h; actives raise or lower the signal
# [1] = read-out: Lipase C (LIPC), LIPC (gene 3990); assay: LTEA_HepaRG_LIPC: Life Technologies and Expression Analysis (LTEA) Assay for Lipase C (LIPC) using HepaRG (AID 2283514)
# Method in brief: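 Read-out is LIPC transcript level by TaqMan qRT-PCR, normalized to three housekeeping genes, after 48 h chemical treatment of human HepaRG liver cells. Curves span eight concentrations topping at 100 uM; activity in either direction scored relative to 0.5% DMSO.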
# [2] = read-out: Lipoprotein lipase (LPL), LPL (gene 4023); assay: LTEA_HepaRG_LPL: Life Technologies and Expression Analysis (LTEA) Assay for Lipoprotein lipase (LPL) using HepaRG (AID 2283515)
# Method in brief: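 Read-out is LPL transcript level by qRT-PCR, normalized to three housekeeping genes and fitted bidirectionally against the DMSO control. Human HepaRG cells received chemicals for 48 h at up to 100 uM.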
# [3] = read-out: MicroRNA 122 (MIR122), gene 406906; assay: LTEA_HepaRG_MIR122: Life Technologies and Expression Analysis (LTEA) Assay for MicroRNA 122 (MIR122) using HepaRG (AID 2283516); note: the transcript read is the microRNA miR-122
# Method in brief: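 Differentiated human HepaRG cells in serum-free induction medium exposed 48 h to 8 half-log concentrations from 100 uM in 0.5% DMSO, duplicate. MIR122 quantified by Fluidigm TaqMan qRT-PCR, normalised to ACTB, GAPDH, POLR2A; fold change fitted bidirectionally versus DMSO.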
# [4] = read-out: matrix metalloproteinase-10 (MMP10), MMP10 (gene 4319); assay: LTEA_HepaRG_MMP10: Life Technologies and Expression Analysis (LTEA) Assay for matrix metalloproteinase-10 (MMP10) using HepaRG (AID 2283517)
# Method in brief: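 Gain or loss of MMP10 mRNA is fitted relative to the 0.5% DMSO vehicle. The human hepatic line HepaRG receives a 48-hour serum-free exposure, in duplicate, with a maximum concentration of 100 uM.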
# MYC, MYC (gene 4609) = assay: LTEA_HepaRG_MYC: Life Technologies and Expression Analysis (LTEA) Assay for MYC using HepaRG (AID 2283518)
# Method in brief: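 MYC transcript changes, up or down relative to 0.5% DMSO, from TaqMan qRT-PCR normalized to three housekeeping genes. Human HepaRG cultures received chemicals for 48 h at eight half-log concentrations up to 100 uM, in duplicate.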
# [5] = read-out: matrix metalloproteinase-3 (MMP3), MMP3 (gene 4314); assay: LTEA_HepaRG_MMP3: Life Technologies and Expression Analysis (LTEA) Assay for matrix metalloproteinase-3 (MMP3) using HepaRG (AID 2283519)
# Method in brief: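 HepaRG, human; 48 h dosing, 8 conc. (max 100 uM, half-log), duplicate, 0.5% DMSO. Readout: MMP3 transcript by Fluidigm TaqMan qRT-PCR, ACTB/GAPDH/POLR2A-normalised. Gain or loss fitted vs DMSO.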
# [6] = read-out: Nuclear factor NF-kappa-B p105 subunit (Homo sapiens) (UniProt P19838); assay: LTEA_HepaRG_NFKB1: Life Technologies and Expression Analysis (LTEA) Assay for Nuclear Factor Kappa B Subunit 1 (NFKB1) using HepaRG (AID 2283521)
# Method in brief: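 Differentiated human HepaRG cells in serum-free induction medium with 0.5% DMSO were exposed for 48 h to eight half-log concentrations, top 100 uM, in duplicate. NFKB1 mRNA measured by Fluidigm TaqMan qRT-PCR, normalised to ACTB, GAPDH and POLR2A; bidirectional fit versus DMSO.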
# [7] = read-out: Protein phosphatase 2A (PPP2R4), PTPA (gene 5524); assay: LTEA_HepaRG_PPP2R4: Life Technologies and Expression Analysis (LTEA) Assay for Protein phosphatase 2A (PPP2R4) using HepaRG (AID 2283522)
# Method in brief: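 Differentiated human HepaRG cells in serum-free induction medium were exposed 48 h to 8 concentrations (top 100 µM, half-log steps, duplicate) in 0.5% DMSO. PPP2R4 mRNA was measured by TaqMan qRT-PCR, normalised to ACTB, GAPDH and POLR2A, and fitted bidirectionally versus DMSO.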
# [8] = read-out: Phosphatase and tensin (PTEN), PTEN (gene 5728); assay: LTEA_HepaRG_PTEN: Life Technologies and Expression Analysis (LTEA) Assay for Phosphatase and tensin (PTEN) using HepaRG (AID 2283523)
# Method in brief: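 Read-out is PTEN transcript level by multiplexed TaqMan qRT-PCR after 48 h chemical treatment of human HepaRG cultures in serum-free induction medium. Concentrations spanned 100 uM downward in half-log steps, 0.5% DMSO throughout; activity fitted in both directions against vehicle.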
# [9] = read-out: solute carrier (SLC22A1), SLC22A1 (gene 6580); assay: LTEA_HepaRG_SLC22A1: Life Technologies and Expression Analysis (LTEA) Assay for solute carrier (SLC22A1) using HepaRG (AID 2283524)
# Method in brief: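 HepaRG (human liver line), 48 h dosing in serum-free induction medium; 8 conc., half-log down from 100 uM, 0.5% DMSO vehicle, duplicates. Endpoint: SLC22A1 mRNA, qRT-PCR, housekeeping-normalized; gain/loss fit vs DMSO.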
# [10] = read-out: Pyruvate Dehydrogenase Kinase 4 (PDK4), PDK4 (gene 5166); assay: LTEA_HepaRG_PDK4: Life Technologies and Expression Analysis (LTEA) Assay for Pyruvate Dehydrogenase Kinase 4 (PDK4) using HepaRG (AID 2283525)
# Method in brief: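 In this multiplexed human HepaRG expression assay, cells are treated 48 h with test chemicals across an eight-point range starting at 100 uM. PDK4 mRNA changes, normalized to ACTB/GAPDH/POLR2A, are fitted in both directions relative to vehicle.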
# [11] = read-out: NAD(P)H dehydrogenase [quinone] 1 (NQO1), NQO1 (gene 1728); assay: LTEA_HepaRG_NQO1: Life Technologies and Expression Analysis (LTEA) Assay for NAD(P)H dehydrogenase [quinone] 1 (NQO1) using HepaRG (AID 2283526)
# Method in brief: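 Differentiated human HepaRG cells in serum-free induction medium, dosed in duplicate for 48 h at 8 half-log concentrations up to 100 uM in 0.5% DMSO. NQO1 mRNA by qRT-PCR normalized to ACTB, GAPDH, POLR2A; bidirectional fit versus DMSO baseline.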
# [12] = read-out: Nuclear factor erythroid 2-related factor 2 (Homo sapiens) (UniProt Q16236); assay: LTEA_HepaRG_NFE2L2: Life Technologies and Expression Analysis (LTEA) Assay for Nuclear factor erythroid 2-related factor 2 (NFE2L2) Transcription Factor using HepaRG (AID 2283527);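 note: TaqMan qRT-PCR transcript level normalised to ACTB GAPDH and POLR2A housekeeping genes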
# Method in brief: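 Transcript level of NFE2L2 is the read-out, measured by microfluidic TaqMan qRT-PCR and normalized to three housekeeping genes. Human HepaRG cultures received test chemical for 48 h at up to 100 uM in half-log steps. Gain or loss of signal is fitted relative to 0.5% DMSO.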
# [13] = read-out: succinate dehydrogenase complex iron sulfur subunit B (SDHB), SDHB (gene 6390); assay: LTEA_HepaRG_SDHB: Life Technologies and Expression Analysis (LTEA) Assay for succinate dehydrogenase complex iron sulfur subunit B (SDHB) using HepaRG (AID 2283528)
# Method in brief: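 HepaRG cells (~100,000/well, plated 48 h) exposed in duplicate for 48 h in serum-free induction medium to 8-point half-log series from 100 uM in 0.5% DMSO; mRNA by qRT-PCR normalised to ACTB, GAPDH, POLR2A; bidirectional fit versus DMSO.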
# [14] = read-out: Signal transducer and activator of transcription 3 (Homo sapiens) (UniProt P40763); assay: LTEA_HepaRG_STAT3: Life Technologies and Expression Analysis (LTEA) Assay for Signal transducer and activator of transcription (STAT3) using HepaRG (AID 2283529)
# Method in brief: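 Read-out is STAT3 mRNA level by qRT-PCR, normalized to three housekeeping genes, in human HepaRG liver cells treated for 48 h. Concentrations ran from 100 uM downward in half-log steps; curves were fitted for gain or loss relative to 0.5% DMSO.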
# [15] = read-out: solute carrier (SLCO1B1), SLCO1B1 (gene 10599); assay: LTEA_HepaRG_SLCO1B1: Life Technologies and Expression Analysis (LTEA) Assay for solute carrier (SLCO1B1) using HepaRG (AID 2283530)
# Method in brief: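 SLCO1B1 transcript levels were quantified by TaqMan qRT-PCR using three housekeeping genes for normalization. This followed 48 h chemical exposure (100 uM top, half-log, 8 points, 0.5% DMSO) of HepaRG liver cells, with gain or loss fitted relative to DMSO.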
# [16] = read-out: sulfotransferase 2A1 (SULT2A1), SULT2A1 (gene 6822); assay: LTEA_HepaRG_SULT2A1: Life Technologies and Expression Analysis (LTEA) Assay for sulfotransferase 2A1 (SULT2A1) using HepaRG (AID 2283531)
# Method in brief: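 Expression change of SULT2A1, by qRT-PCR with three housekeeping-gene normalization, was scored bidirectionally versus DMSO. Cells: differentiated HepaRG, dosed in duplicate for 48 h across 8 points, highest 100 µM, half-log dilution, 0.5% DMSO.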
# [17] = read-out: Transforming Growth Factor (TGFA), TGFA (gene 7039); assay: LTEA_HepaRG_TGFA: Life Technologies and Expression Analysis (LTEA) Assay for Transforming Growth Factor (TGFA) using HepaRG (AID 2283532)
# Method in brief: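 HepaRG (human liver line), 48 h exposure, 8 conc. half-log down from 100 uM, 0.5% DMSO vehicle, duplicates; serum-free induction medium. TGFA mRNA by TaqMan qRT-PCR, ACTB/GAPDH/POLR2A normalization; gain/loss fit vs DMSO.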
# [18] = read-out: Transforming Growth Factor (TGFB1), TGFB1 (gene 7040); assay: LTEA_HepaRG_TGFB1: Life Technologies and Expression Analysis (LTEA) Assay for Transforming Growth Factor (TGFB1) Transporter using HepaRG (AID 2283533)
# Method in brief: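 TGFB1 transcript measured by qRT-PCR with normalisation to three housekeeping genes (ACTB, GAPDH, POLR2A); human HepaRG line treated in duplicate for 48 hr with an 8-point series topping at 100 uM, 0.5% DMSO vehicle, bidirectionally fitted.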
# Chain of Signal transducer and activator of transcription 3 (Homo sapiens) (P40763 whole entry, looked up): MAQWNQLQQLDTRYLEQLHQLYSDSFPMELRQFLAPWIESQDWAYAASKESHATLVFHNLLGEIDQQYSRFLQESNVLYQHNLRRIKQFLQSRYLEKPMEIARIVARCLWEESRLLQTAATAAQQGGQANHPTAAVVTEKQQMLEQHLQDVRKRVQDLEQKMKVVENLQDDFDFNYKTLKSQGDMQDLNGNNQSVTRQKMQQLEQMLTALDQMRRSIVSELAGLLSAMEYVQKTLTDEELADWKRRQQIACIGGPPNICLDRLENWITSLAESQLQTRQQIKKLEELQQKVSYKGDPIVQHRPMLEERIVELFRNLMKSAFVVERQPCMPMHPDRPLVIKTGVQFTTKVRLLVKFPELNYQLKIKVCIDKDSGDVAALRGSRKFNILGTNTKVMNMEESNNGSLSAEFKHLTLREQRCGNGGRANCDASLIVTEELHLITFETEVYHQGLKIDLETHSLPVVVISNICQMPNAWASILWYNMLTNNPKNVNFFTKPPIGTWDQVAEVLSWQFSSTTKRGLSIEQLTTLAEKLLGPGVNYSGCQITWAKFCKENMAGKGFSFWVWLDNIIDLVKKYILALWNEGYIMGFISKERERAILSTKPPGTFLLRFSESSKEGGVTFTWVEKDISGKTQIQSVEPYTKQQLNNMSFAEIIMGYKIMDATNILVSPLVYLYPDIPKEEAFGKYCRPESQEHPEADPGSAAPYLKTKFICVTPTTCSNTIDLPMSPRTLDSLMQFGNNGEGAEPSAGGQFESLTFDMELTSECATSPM
# Chain of Nuclear factor NF-kappa-B p105 subunit (Homo sapiens) (P19838 whole entry, looked up): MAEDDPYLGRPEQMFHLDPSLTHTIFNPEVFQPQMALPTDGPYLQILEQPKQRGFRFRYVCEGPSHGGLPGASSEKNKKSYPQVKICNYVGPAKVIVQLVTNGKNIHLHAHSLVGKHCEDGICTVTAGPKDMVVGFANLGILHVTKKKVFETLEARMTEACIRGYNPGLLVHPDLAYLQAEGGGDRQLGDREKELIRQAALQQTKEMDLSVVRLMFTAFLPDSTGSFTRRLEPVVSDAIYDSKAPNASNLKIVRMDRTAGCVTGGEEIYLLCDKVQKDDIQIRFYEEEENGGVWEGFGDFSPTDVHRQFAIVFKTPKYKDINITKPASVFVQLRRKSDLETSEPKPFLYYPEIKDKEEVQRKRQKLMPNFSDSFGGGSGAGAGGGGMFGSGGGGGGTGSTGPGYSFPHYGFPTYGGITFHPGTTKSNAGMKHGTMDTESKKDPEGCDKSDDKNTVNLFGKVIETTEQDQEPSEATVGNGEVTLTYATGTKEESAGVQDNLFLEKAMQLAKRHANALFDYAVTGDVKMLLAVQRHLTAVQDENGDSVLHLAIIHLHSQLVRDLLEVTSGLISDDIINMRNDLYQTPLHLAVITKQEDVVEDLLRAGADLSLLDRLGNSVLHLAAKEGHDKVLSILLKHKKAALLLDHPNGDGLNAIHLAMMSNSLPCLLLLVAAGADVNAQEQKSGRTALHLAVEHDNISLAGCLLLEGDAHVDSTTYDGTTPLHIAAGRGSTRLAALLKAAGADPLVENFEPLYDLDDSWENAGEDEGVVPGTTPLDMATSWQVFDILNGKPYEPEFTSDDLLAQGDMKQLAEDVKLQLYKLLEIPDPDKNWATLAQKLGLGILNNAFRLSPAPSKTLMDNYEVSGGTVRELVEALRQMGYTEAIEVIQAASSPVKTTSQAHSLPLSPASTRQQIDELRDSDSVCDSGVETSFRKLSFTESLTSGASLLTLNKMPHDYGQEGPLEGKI
# Chain of Nuclear factor erythroid 2-related factor 2 (Homo sapiens) (Q16236 whole entry, looked up): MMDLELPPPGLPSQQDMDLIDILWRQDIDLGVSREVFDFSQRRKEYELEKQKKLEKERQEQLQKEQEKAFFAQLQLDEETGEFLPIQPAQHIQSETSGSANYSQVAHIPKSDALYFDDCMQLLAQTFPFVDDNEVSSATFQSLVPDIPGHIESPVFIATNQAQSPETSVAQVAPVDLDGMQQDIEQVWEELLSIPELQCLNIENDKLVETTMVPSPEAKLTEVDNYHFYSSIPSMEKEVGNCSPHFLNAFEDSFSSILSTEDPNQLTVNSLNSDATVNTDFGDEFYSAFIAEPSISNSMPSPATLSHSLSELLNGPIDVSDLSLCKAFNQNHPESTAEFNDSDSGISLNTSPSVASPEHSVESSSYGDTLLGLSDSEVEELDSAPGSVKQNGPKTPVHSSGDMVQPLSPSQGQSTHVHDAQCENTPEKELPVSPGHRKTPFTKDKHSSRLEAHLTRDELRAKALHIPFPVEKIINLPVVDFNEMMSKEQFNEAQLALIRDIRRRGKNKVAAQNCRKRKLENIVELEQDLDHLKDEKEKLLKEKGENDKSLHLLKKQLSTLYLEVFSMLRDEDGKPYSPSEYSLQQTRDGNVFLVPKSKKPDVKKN
smiles,measurement,setting,value
Cc1ccc(-c2c(Cl)nc(C#N)n2S(=O)(=O)N(C)C)cc1,AC50,[1],50 µM (active)
same,outcome,[2],inactive
same,AC50,[3],10.2 µM (active)
same,outcome,[4],inactive
same,AC50,"MYC, MYC (gene 4609)",13.1 µM (active)
same,outcome,[5],inactive
same,AC50,[6],50 µM (active)
same,AC50,[7],32.2 µM (active)
same,AC50,[8],16.8 µM (active)
same,AC50,[9],50 µM (active)
same,AC50,[10],50 µM (active)
same,outcome,[11],inactive
same,outcome,[12],inactive
same,AC50,[13],2.73 µM (active)
same,AC50,[14],18.4 µM (active)
same,AC50,[15],31.1 µM (active)
same,AC50,[16],10.3 µM (active)
same,outcome,[17],inactive
same,outcome,[18],inactive
COP(N)(=O)SC (stereo not drawn),outcome,[1],inactive
same,outcome,[2],inactive
same,outcome,[3],inactive
same,outcome,[4],inactive
same,outcome,"MYC, MYC (gene 4609)",inactive
same,outcome,[5],inactive
same,outcome,[6],inactive
same,outcome,[7],inactive
same,outcome,[8],inactive
same,outcome,[9],inactive
same,outcome,[10],inactive
same,outcome,[11],inactive
same,outcome,[13],inactive
same,outcome,[14],inactive
same,outcome,[15],inactive
same,outcome,[16],inactive
same,outcome,[18],inactive
CNC(=O)ON=CC(C)(C)SC,outcome,[1],inactive
same,outcome,[2],inactive
same,outcome,[3],inactive
same,outcome,[4],inactive
same,outcome,"MYC, MYC (gene 4609)",inactive
same,outcome,[5],inactive
same,outcome,[6],inactive
same,outcome,[7],inactive
same,outcome,[8],inactive
same,outcome,[9],inactive
same,outcome,[10],inactive
same,outcome,[11],inactive
same,outcome,[13],inactive
same,outcome,[14],inactive
same,outcome,[15],inactive
same,outcome,[16],inactive
same,outcome,[18],inactive
